From PubChem
LASV entry inh – Lassa virus entry inhibition. Potency, µM (series often up to 37.9 µM), actives largely listed as inhibitors. 1.2% of 300,000 active. Lassa virus pseudotype entry inhibition, cell reporter; calls by dose curve; tested in HEK293 cells; further: nearly all actives have a fitted effect of over 50% in size
FMDV antiviral – antivirals against foot and mouth disease virus; FMDV antiviral cell-based qHTS; Potency, µM (top dose mostly 57.9 µM), most hits filed as inhibitors; 1.2% of 410,000 active; AID 1159524; calls by dose curve; tested in HEK293T cells; further: read-out not given here; nearly all actives have a fitted effect of over 45% in size
HCMV antiviral – blocks human cytomegalovirus replication. HFF cells, HCMV-luciferase reporter, 72 h; hits give low values. activity change, negative = inhibition, % at 57.5 µM. 4.5% of 410,000 active; in the data active means activity change below about -60%; inconclusive means no clear call, values can overlap the other calls; inactive means above about -39%
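Luciferase read-out from HCMV-luciferase-infected HFFs (MOI 1 PFU/cell) 72 h post infection at 37C; compounds added after 16 h cell attachment; activity normalized between buffer-only basal and Salinomycin (10uM) inhibitor controls.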
Vaccinia mCherry – vaccinia inhibition (mCherry reporter); Vaccinia virus mCherry reporter infection, fluorescence; 0.63% of 310,000 active; AID 720579; Potency, µM (series often up to 36.5 µM), hits mostly inhibitors; calls by dose curve; tested in A549 cells; further: nearly all actives have a fitted effect of over 35% in size
VACV Venus inh – vaccinia inhibition (Venus reporter). Vaccinia virus Venus reporter expression, fluorescence. Potency, µM (highest dose often 36.5 µM), hits mostly inhibitors. 0.46% of 330,000 active. AID 720580; calls by dose curve; tested in A549 cells; further: nearly all actives have a fitted effect of over 30% in size
Marburg entry inh – inhibitors of Marburg virus binding or cell entry; Marburg virus pseudotyped entry inhibition, cell reporter; Potency, µM (highest dose often 37.8 µM), hits mostly inhibitors; 1.8% of 300,000 active; AID 540276; calls by dose curve; tested in HEK293 cells
A number is an active result; ! = not active in a repeat. Hits are enriched below; roughly 6.5% of the tested compounds scored in any of these assays.

What do the screens show for `Cc1cc(C)c2ccccc2n1`?
Vaccinia mCherry: inactive; VACV Venus inh: inactive

How did CCCCCCc1cc2cc(C(=O)NCc3ccccc3)c(=N)oc2cc1O do in these assays?
LASV entry inh: inactive; FMDV antiviral: inactive; HCMV antiviral: -69; Marburg entry inh: inconclusive

What do the screens show for `CC1=NS(=O)(=O)c2cc(Cl)ccc2N1`?
LASV entry inh: inconclusive; FMDV antiviral: inactive; HCMV antiviral: inactive; Vaccinia mCherry: inactive; VACV Venus inh: inactive; Marburg entry inh: 13µM!

Results for CCCCN(c1ccccc1)c1ncnc(N)c1[N+](=O)[O-] ?
LASV entry inh: inactive; FMDV antiviral: inactive; HCMV antiviral: -102; Marburg entry inh: inactive

Results for O=C(CNc1cccc(C(F)(F)F)c1)N/N=C/c1cccc(Br)c1 ?
LASV entry inh: inconclusive; FMDV antiviral: inactive; HCMV antiviral: -73.5; Vaccinia mCherry: inactive; VACV Venus inh: inconclusive; Marburg entry inh: inconclusive

How did CC1CCN(S(=O)(=O)c2ccc3c(c2)C(=NO)c2cc(S(=O)(=O)N4CCC(C)CC4)ccc2-3)CC1 do in these assays?
LASV entry inh: 2.51µM; FMDV antiviral: inconclusive; HCMV antiviral: -98.7; Vaccinia mCherry: 2.82µM; VACV Venus inh: inconclusive; Marburg entry inh: inconclusive

What do the screens show for `COc1ccc(Nc2cc(C)c3ccccc3n2)cc1`?
LASV entry inh: inactive; FMDV antiviral: inactive; HCMV antiviral: inactive; Vaccinia mCherry: inactive; VACV Venus inh: inactive; Marburg entry inh: inconclusive

Results for NS(=O)(=O)c1ccc(CCNCc2cc(Cl)ccc2OCc2ccccc2)cc1 ?
LASV entry inh: inactive; FMDV antiviral: inconclusive; HCMV antiviral: -67; Vaccinia mCherry: inactive; VACV Venus inh: inactive; Marburg entry inh: inconclusive

What do the screens show for `CC(/C=C/c1ccccc1)=N\NC(N)=S`?
LASV entry inh: inactive; FMDV antiviral: inactive; HCMV antiviral: inactive; Vaccinia mCherry: 4µM; VACV Venus inh: inconclusive; Marburg entry inh: inconclusive

How did Cc1ccc(-n2ncc(C(=O)Nc3cc(Cl)ccc3Cl)c2C2CCNCC2)cc1 do in these assays?
LASV entry inh: inconclusive; FMDV antiviral: inactive; HCMV antiviral: -87.2; Vaccinia mCherry: inactive; VACV Venus inh: inactive; Marburg entry inh: inconclusive

What do the screens show for `CCOc1cc2c(cc1O)C(=NOC)CC1C2CCC2(C)C(O)CCC12` (configuration not stated)?
LASV entry inh: inconclusive; FMDV antiviral: inactive; HCMV antiviral: -73; Vaccinia mCherry: inconclusive; VACV Venus inh: inconclusive; Marburg entry inh: inconclusive

Results for COc1ccc(C(=O)NNc2ncnc3c2cnn3-c2ccccc2)cc1 ?
LASV entry inh: inactive; FMDV antiviral: inactive; HCMV antiviral: inactive; Vaccinia mCherry: inactive; VACV Venus inh: inactive

How did CC(=O)NC12CC3CC(C)(C1)CC(NC(C)=O)(C3)C2 do in these assays?
LASV entry inh: inactive; FMDV antiviral: inactive; HCMV antiviral: -68.6; Vaccinia mCherry: inactive; VACV Venus inh: inactive; Marburg entry inh: inactive

Results for CCc1ccc(Nc2n[n+](-c3ccccc3)c(-c3ccc(N(CC)CC)cc3)s2)cc1 ?
FMDV antiviral: inconclusive; HCMV antiviral: -93; Vaccinia mCherry: inconclusive; VACV Venus inh: 11µM

What do the screens show for `CCCOc1ccccc1C(=O)Nc1ccc(-c2nc3ccc(C)cc3s2)cc1`?
LASV entry inh: inconclusive; FMDV antiviral: inactive; HCMV antiviral: inactive; Vaccinia mCherry: inactive; VACV Venus inh: inactive; Marburg entry inh: inconclusive

Results for Cc1ccc2c(=O)cc(C(=O)Nc3sc4c(c3C(=O)NCC3CCCO3)CCCC4)oc2c1C (configuration not stated) ?
LASV entry inh: inactive; FMDV antiviral: inactive; HCMV antiviral: inactive; Vaccinia mCherry: inactive; VACV Venus inh: inactive; Marburg entry inh: inactive

How did CCOc1ccc(Nc2oc(/C=C/c3cc(OC)c(OC)c(OC)c3)nc2C#N)cc1 do in these assays?
LASV entry inh: inactive; FMDV antiviral: inactive; HCMV antiviral: inactive; Vaccinia mCherry: inactive; VACV Venus inh: inactive; Marburg entry inh: inactive

Results for N=c1c2c(ncn1Cc1ccco1)Oc1c(ccc3ccccc13)C2c1ccccc1 (configuration not stated) ?
LASV entry inh: inconclusive; FMDV antiviral: inactive; HCMV antiviral: inactive; Vaccinia mCherry: inactive; VACV Venus inh: inconclusive; Marburg entry inh: inconclusive

What do the screens show for `CCCCN(CC)CCNC(=O)c1cc2c(=O)n(CC)c3ccccc3c2s1`?
LASV entry inh: inconclusive; FMDV antiviral: inactive; HCMV antiviral: inactive; Vaccinia mCherry: inactive; VACV Venus inh: inactive; Marburg entry inh: inconclusive

How did Cc1ccc(C(=O)NCCn2cc(SCC(=O)Nc3cc(C)on3)c3ccccc32)cc1 do in these assays?
FMDV antiviral: inactive; HCMV antiviral: inactive; Vaccinia mCherry: inactive; VACV Venus inh: inactive; Marburg entry inh: inactive

What do the screens show for `CC1(C(=O)O)C2CCC(O2)C1(C)C(=O)O` (configuration not stated)?
LASV entry inh: 3.26µM; Marburg entry inh: 4.11µM

What do the screens show for `CC(=O)OC[C@H]1O[C@H](C#Cc2ccccc2Cl)C=C[C@H]1OC(C)=O`?
Marburg entry inh: inactive

What do the screens show for `COc1ccc(CNC(=O)c2ccc3c(c2)N(Cc2cc(C)ccc2C)C(=O)CS3)cc1`?
LASV entry inh: inactive; FMDV antiviral: inactive; HCMV antiviral: inactive; Vaccinia mCherry: inactive; VACV Venus inh: inactive; Marburg entry inh: inactive

Results for CC(C)(C)NCC(O)(c1ccc(Cl)cc1)c1ccc(Cl)cc1 ?
LASV entry inh: inconclusive; FMDV antiviral: inactive; Vaccinia mCherry: inconclusive; VACV Venus inh: inactive; Marburg entry inh: 3.2µM

How did Nc1nnc(SCCCC(=O)c2ccc(F)cc2)s1 do in these assays?
LASV entry inh: inactive; FMDV antiviral: inactive; HCMV antiviral: inactive; Vaccinia mCherry: inactive; VACV Venus inh: inactive; Marburg entry inh: inactive

What do the screens show for `O=C(NCc1cccnc1)/C(=C/c1ccc(-c2cccc(C(F)(F)F)c2)o1)NC(=O)c1ccccc1`?
LASV entry inh: inconclusive; FMDV antiviral: inactive; HCMV antiviral: inactive; Vaccinia mCherry: inactive; VACV Venus inh: inactive; Marburg entry inh: inconclusive

What do the screens show for `Cc1ccccc1Nc1cc(C(=O)NC2CCC(C)CC2)c2ccccc2n1` (configuration not stated)?
LASV entry inh: inactive; FMDV antiviral: inactive; HCMV antiviral: -78; Vaccinia mCherry: inactive; VACV Venus inh: inactive; Marburg entry inh: inconclusive

What do the screens show for `Cc1cc(NC(=O)CSc2ncc(C(=O)Nc3ccccc3)c(=O)n2C)no1`?
LASV entry inh: inactive; FMDV antiviral: inactive; HCMV antiviral: inactive; Vaccinia mCherry: inactive; VACV Venus inh: inactive

Results for CC1=CC(C)(C)Nc2ccc(OC(=O)C(Cc3ccccc3)N3C(=O)c4ccccc4C3=O)cc21 (configuration not stated) ?
LASV entry inh: 5µM; FMDV antiviral: inactive; HCMV antiviral: inconclusive; VACV Venus inh: inactive; Marburg entry inh: inactive

Results for CCCN(CC1CC1)C(=O)CSc1ncnc2sc(C)c(C)c12 ?
LASV entry inh: inactive; FMDV antiviral: inconclusive; HCMV antiviral: -82.6; Vaccinia mCherry: inactive; VACV Venus inh: inactive; Marburg entry inh: inactive

Results for CC#CCN1C(=O)NC(c2ccccc2)C(C#N)=C1C (configuration not stated) ?
Marburg entry inh: inactive

What do the screens show for `O=C(Nc1ccccc1)C1=C[C@H](C2CCCCC2)C[C@H](OCCCCO)O1`?
FMDV antiviral: inactive; HCMV antiviral: -75.9; Vaccinia mCherry: inactive; VACV Venus inh: inactive

How did Cc1ccc(S(=O)(=O)C(NC(=O)c2ccccc2)=C(Cl)Cl)cc1 do in these assays?
LASV entry inh: inconclusive; FMDV antiviral: 13µM; HCMV antiviral: -74; Vaccinia mCherry: inconclusive; VACV Venus inh: inconclusive; Marburg entry inh: inconclusive
